Pf Dd2 inh: Plasmodium falciparum Dd2 growth inhibition; 120,000 compounds, 4.3% hits; Potency, µM (highest dose often 28.9 µM), for inactives: at the top dose activity, negative = inhibition, usual class: inhibitors; P. falciparum Dd2 growth, SYBR Green, 72 h; active = well fitted inhibition curve with a large enough effect;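 note: plate controls were DMSO vehicle for no effect and reference drug for full effect; nearly all actives have a fitted effect of over 65% in size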
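Readout: SYBR Green fluorescence, 485 nm excitation, 535 nm emission, after ~16 h lysis at 37C. Before that, Dd2-infected red cells (2.5% hematocrit) grew 72 h with compound, 29 uM top final concentration.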
Active calls of the source: *; i = inactive; [ ] = dose if it differs, or a comment. The full list was thinned out, with hits kept by preference. Potency is the fitted concentration of half-maximal effect.

SMILES	Pf Dd2 inh
COc1cccc(CNC(=O)[C@@H]2C[C@@H](O)CN2C2CCN(C(=O)c3ccco3)CC2)c1	i
Cc1cccc(C(=O)N2CCn3nnc(CCC(=O)NC4CC4)c3C2)c1	-8%
O=C(Cc1ccccc1)N1CCC(Cc2nc(-c3cccnc3)n[nH]2)C1 (centres undefined)	i
CNC(=O)[C@@H]1CN(C(=O)CC2CCCC2)C[C@H]1COC	12%
CCc1nc2c(c(-c3ccc(O)cc3)n1)CN(Cc1ccccc1OC)CC2	-17%
COc1cccc(NC(=O)NC[C@@H]2C=C(C)[C@H](CC(=O)N3CCOCC3)C[C@H]2C(C)C)c1	-20%
CCN1c2cc(C(=O)NCc3ccc(C)cc3)ccc2C(=O)N2CCCCCC21 (centres undefined)	-9%
COCC(=O)Nc1ccc(-c2noc([C@@H]3CCCN3Cc3cccnc3)n2)cn1	8.9µM*
O=c1c(S(=O)(=O)c2ccccc2)cn(Cc2cccc(F)c2)c2cc(N3CCCC3)c(F)cc12	-14%
O=C(NCc1cccc(F)c1)c1cnc2c(c1)N(C(=O)Cc1cccc(C(F)(F)F)c1)CCC2	13%
Cn1cnc(S(=O)(=O)N2CCC3(CC2)N(c2ccccc2)C(=O)CS3=O)c1 (centres undefined)	-11%
O=C(CN1C(=O)C2(SCC(=O)N2c2ccc(F)c(F)c2)c2ccccc21)Nc1ccccc1F (centres undefined)	13µM*
COc1ccc(Cl)cc1NC(=O)Cn1nnc(C(=O)NCc2cccs2)c1N	2%
CCc1nncn1C1CCN(S(=O)(=O)c2ccc(C)c(C)c2)CC1	i
COCCN1C(=O)[C@H]2CN(Cc3ccccc3C(F)(F)F)C[C@H]2C1=O	43%
COCC1CN(C)CC12CCN(Cc1ccncc1F)CC2 (centres undefined)	19%
Cc1n[nH]c(C)c1CCCNC(=O)C1CC2(CCNCC2)CN1 (centres undefined)	10%
CN1CC(=O)N(c2ccccc2)Cc2c(NCc3cccc(C(F)(F)F)c3)ncnc21	-7%
CC(=O)N1CC2(Cc3ccccc3CN2C(C)=O)C1	-23%[44.1 µM]
COc1ccc(-c2n[nH]c3c2CC(=O)N(Cc2ccccc2F)C3)cc1F	-20%[44.1 µM]
CCOc1ccccc1C(=O)NCC(c1cccs1)S(=O)(=O)c1ccc(F)c(C)c1 (centres undefined)	20%
CN(Cc1cccnc1)c1nc2c(c(=O)[nH]1)CCN(CCc1ccccc1)CC2	25%[5.79 µM]
COCCC(=O)N1CC(c2nnc(-c3ccc(C)cc3)o2)C2(CCOCC2)C1 (centres undefined)	16%
O=c1n(-c2ccncc2)nc2n1CCN(Cc1ccc(C(F)(F)F)cc1)C2	7.9µM*
CCNC(=O)N1CCC(N2C(=O)C3(CCCC3)C2c2ccccc2)CC1 (centres undefined)	11µM*
SMILES	Pf Dd2 inh
O=C(NC1CCCCC1)N1CCC(N2C(=O)C3(CCCCC3)C2c2ccncc2)CC1 (centres undefined)	5µM*
COc1ccc2nc(C[C@@H]3C[C@@H](C(C)C)[C@H](CNC(=O)C4CCCCC4)C=C3C)[nH]c2c1	13µM*
O=C(N[C@H]1CCN2C(=O)c3ccc(Cl)cc3NC(=O)[C@H]12)c1cccs1	-18%[44.1 µM]
COC(=O)[C@@H]1Cc2c([nH]c3ccccc23)[C@@H]2C[C@@H](NCCNC(C)=O)C[C@@H](c3cccc(Cl)c3)N12	11µM*
O=C(O)CCCC(=O)N1Cc2ccccc2CC2(CCCN(Cc3ccccc3)C2)C1 (centres undefined)	-2%
O=[S+]1([O-])NC2(CCN(Cc3cccc4ccccc34)C2)CNc2ccccc21 (centres undefined)	i
Cc1ccc(CNC(=O)c2ccc3c(c2)N(Cc2cccc(Cl)c2)C(=O)CS3)cc1	i
Cc1cn2nc(C(=O)NCc3ccc(F)cc3F)cc2c(=O)[nH]1	3.2µM*
Cc1ccc2nc(-c3ccc(C)s3)c(Nc3ccc4c(c3)OCCO4)n2c1	15%
Cc1ccc(-n2c(-c3ccco3)nc3c(cnn3-c3ccc(C)cc3)c2=O)cc1	11µM*
COc1cc2c(cc1OC)C(CNC(=O)C1CCCC1)N(C(=O)NC(C)C)CC2 (centres undefined)	i
COC(=O)c1cc2n(n1)CCCN(C(=O)C1CCCCn3nnnc31)C2 (centres undefined)	-6%
CCCNC(=O)C1CCC(Cn2c(=O)c3sccc3n(Cc3ccccc3C)c2=O)CC1 (centres undefined)	-6%
O=C1NCCCCCCN(C(=O)c2cnccn2)[C@H]2CCC[C@@H]12	2%
Cc1ncsc1CN1C[C@@H](NC(=O)c2cccnc2)C[C@H]1CO	9%
O=C1CCN(C2CCCC2)CCCC(c2nc(-c3cccnc3)no2)CCN1 (centres undefined)	0.71µM*
O=C(CCc1ccccc1)N1CCC2(CC1)N=C(c1cccc(Br)c1)NO2	-20%
CCC1CCCCN1S(=O)(=O)c1ccc(C(=O)Nc2sc3c(c2C(=O)NC)CCC3)cc1 (centres undefined)	13µM*
O=C(CC(c1ccccc1)c1cn(Cc2ccccc2)c2ccc([N+](=O)[O-])cc12)N1CCOCC1 (centres undefined)	-4%
CC(=O)N1CC2(CCN(CC3CC3)C2)Cc2ccccc21 (centres undefined)	-26%[44.1 µM]
COCCN1CCC2(CCC1=O)CCN(C(=O)Nc1c(C)cccc1C)CC2	22%
Cc1ccc(CCNC(=O)c2ccc(CSc3nc4ccncc4n3Cc3ccc(F)cc3)cc2)cc1	4.5µM*
Cc1nn2c(c1-c1ccccc1C(N)=O)N(C(=O)Cc1cccc(F)c1)CCC2	13%[44.1 µM]
Cc1cc(C(=O)N2CCCn3nc(CCC(=O)O)cc3C2)c2c(C)noc2n1	-1%
O=C(Cn1c(=O)c2c(n1Cc1ccccc1)CN(Cc1ccccc1)CC2)NCc1cccc(Cl)c1	i
SMILES	Pf Dd2 inh
COC[C@H]1C[C@@H](NS(=O)(=O)CC(C)C)[C@H](O)[C@@H]1O	14%[44.1 µM]
Cc1noc(C)c1CC(=O)NCC1CCN(c2cc(-c3ccccc3)[nH]n2)CC1	i
CCCN(CC1CCOC1)C(=O)Nc1cccc(Cl)c1C (centres undefined)	11%[5.79 µM]
COc1ccc(F)c(CN2CCCC(O)(CN3CCC(CO)CC3)C2=O)c1 (centres undefined)	-19%
COc1ccccc1C(=O)N1CCCC(CN2CCC(C)CC2)CC1 (centres undefined)	i
CCN1C(=O)Cc2cc(C(=O)NCc3ccc4c(c3)OCO4)ccc21	i
CNC(=O)N1C[C@@H](CN(C)C)[C@H](NS(=O)(=O)c2ccc3c(c2)CCC3)C1	21%
O=C1CCN(C(=O)c2ccccc2)CCCC(C(=O)Nc2ccccc2CCc2ccncc2)CCN1 (centres undefined)	-9%
COc1ccc(-c2cc(N3CCC(NC(=O)Cc4ccccc4)CC3)n[nH]2)cc1	-8%
COc1nc2c(cc1CNC(=O)CO)C(=O)N(CCc1ccccn1)C2	i
COCCC(=O)N1CCC2(CCN(Cc3cccc(C)c3)CC2)C(CO)C1 (centres undefined)	-9%
CN1C(=O)[C@H]2CN(Cc3ccc4[nH]ccc4c3)C[C@H]2C1=O	i
Cc1ccc(Cl)cc1N1CCN(C(=O)C2CCN(S(=O)(=O)c3cccc4nonc34)CC2)CC1	6.3µM*
O=C(NCC1CCN(Cc2cccc(Cl)c2)CC1)Nc1cc(Cl)ccc1Cl	i
Cc1ccccc1NCc1nc2ccccc2n1CCOc1ccccc1	42%[5.79 µM]
Cc1ccc(Cn2ccnc2SCC(=O)NCc2ccccc2)cc1	i
CCC(=O)N1CCCN(C)c2ccccc21	16%
Cc1noc(C)c1CN1CCc2nc(C(=O)Nc3ccccc3)oc2CC1	i
CCOc1ccc(-c2nnc(SCC(=O)NC(C)CC)nc2-c2ccc(OCC)c(OC)c2)cc1OC (centres undefined)	i
COc1ccc(C(=O)N2CCCC3(C2)NC(=O)N(Cc2ccccc2)C3=O)cc1 (centres undefined)	1%
Cc1ccc(NC(=O)c2c(C)oc3ccc(O)c(CN4CCCCCC4)c23)c(C)c1	1.1µM*
Cc1ccc(CSc2nc(N)cc(N3CCN(CCCO)CC3)n2)cc1	i
COCCNC(=O)[C@@H]1C[C@H](Oc2ccccc2)CN1S(=O)(=O)Cc1ccccc1F	-5%
Cc1ccc(Cn2cc(S(=O)(=O)c3ccccc3)c(=O)c3cc(F)c(N4CCOCC4)cc32)cc1	10µM*
